# Reference: paper PMC7862700, “An all-to-all approach to the identification of sequence-specific readers for epigenetic DNA modifications on cytosine”
# Assays:
# Test in all cases: DAPPL (digital affinity profiling via proximity ligation, sequencing); 10 mM Tris-HCl pH 7.5, 50 mM NaCl, 1 mM DTT, 4% glycerol, room temperature, 30 min; GST-TFs on glutathione beads, 16-mer random dsDNA library, 0.1% formaldehyde crosslink after washing; high values mean tight binding
# Settings in all cases: protein: recombinant; tags: N-terminal GST; dsDNA, one strand shown
# FLI1 = biological target: T1, FLI1 (Homo sapiens, UniProt Q01543 1-452)
# T1 sequence: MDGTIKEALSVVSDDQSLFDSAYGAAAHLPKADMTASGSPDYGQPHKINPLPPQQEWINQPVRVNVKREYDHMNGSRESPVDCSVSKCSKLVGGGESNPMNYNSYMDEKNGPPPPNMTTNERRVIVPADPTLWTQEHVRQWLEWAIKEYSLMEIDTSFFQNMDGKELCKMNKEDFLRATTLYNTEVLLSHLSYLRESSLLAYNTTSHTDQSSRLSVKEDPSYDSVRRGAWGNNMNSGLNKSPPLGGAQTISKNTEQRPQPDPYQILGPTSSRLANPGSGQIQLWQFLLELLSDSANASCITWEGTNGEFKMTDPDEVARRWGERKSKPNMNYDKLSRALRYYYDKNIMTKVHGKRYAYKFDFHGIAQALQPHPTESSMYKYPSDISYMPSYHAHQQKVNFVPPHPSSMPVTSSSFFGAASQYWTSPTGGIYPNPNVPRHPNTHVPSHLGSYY
# Summary of the method: (§1)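 After expression in yeast as GST fusions, human transcription factors were bound to glutathione beads, DNA-barcoded and mixed with a tag-only sample. The pools were incubated with 200 nmole of a 16-mer random double-stranded DNA library in Tris/NaCl/DTT/glycerol buffer (30 min, room temperature), washed and crosslinked with 0.1% formaldehyde. Proximity ligation with BsaI/T4 ligase ran for 1 h at 37 °C, before PCR amplification and sequencing on an Illumina NextSeq500. Binding signal is a hexamer's read frequency for a factor divided by its frequency for the tag-only sample.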
# ELK1 = biological target: T2, ELK1 (Homo sapiens, UniProt P19419 1-428)
# T2 sequence: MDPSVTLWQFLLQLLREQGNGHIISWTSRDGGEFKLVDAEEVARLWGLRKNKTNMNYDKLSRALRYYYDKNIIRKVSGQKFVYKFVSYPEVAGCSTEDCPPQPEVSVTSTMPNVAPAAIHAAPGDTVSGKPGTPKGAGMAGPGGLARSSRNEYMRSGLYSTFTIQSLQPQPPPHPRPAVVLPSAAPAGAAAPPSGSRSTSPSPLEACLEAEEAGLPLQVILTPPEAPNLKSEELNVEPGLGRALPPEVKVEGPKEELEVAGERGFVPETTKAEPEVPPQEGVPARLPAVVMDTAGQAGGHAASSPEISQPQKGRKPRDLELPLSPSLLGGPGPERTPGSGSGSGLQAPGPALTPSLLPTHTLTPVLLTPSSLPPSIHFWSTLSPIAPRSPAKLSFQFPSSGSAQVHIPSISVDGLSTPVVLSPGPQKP
# Summary of the method: as §1
# GABPA = biological target: T3, GABPA (Homo sapiens, UniProt Q06546 1-454)
# T3 sequence: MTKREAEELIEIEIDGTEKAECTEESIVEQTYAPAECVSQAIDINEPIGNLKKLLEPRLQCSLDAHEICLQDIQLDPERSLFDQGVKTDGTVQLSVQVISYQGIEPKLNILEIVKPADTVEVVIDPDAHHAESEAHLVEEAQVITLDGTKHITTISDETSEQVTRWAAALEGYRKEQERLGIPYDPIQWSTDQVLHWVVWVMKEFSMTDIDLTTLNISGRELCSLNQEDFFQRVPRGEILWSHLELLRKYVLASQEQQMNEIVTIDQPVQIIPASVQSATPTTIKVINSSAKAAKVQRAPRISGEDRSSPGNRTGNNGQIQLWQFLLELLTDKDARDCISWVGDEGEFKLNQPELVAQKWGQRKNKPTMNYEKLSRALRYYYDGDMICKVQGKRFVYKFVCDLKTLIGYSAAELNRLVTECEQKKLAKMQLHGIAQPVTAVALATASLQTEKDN
# Summary of the method: as §1
# ELF1 = ELF1 (Homo sapiens, UniProt P32519 1-619)
# Chain of ELF1 (P32519 whole entry): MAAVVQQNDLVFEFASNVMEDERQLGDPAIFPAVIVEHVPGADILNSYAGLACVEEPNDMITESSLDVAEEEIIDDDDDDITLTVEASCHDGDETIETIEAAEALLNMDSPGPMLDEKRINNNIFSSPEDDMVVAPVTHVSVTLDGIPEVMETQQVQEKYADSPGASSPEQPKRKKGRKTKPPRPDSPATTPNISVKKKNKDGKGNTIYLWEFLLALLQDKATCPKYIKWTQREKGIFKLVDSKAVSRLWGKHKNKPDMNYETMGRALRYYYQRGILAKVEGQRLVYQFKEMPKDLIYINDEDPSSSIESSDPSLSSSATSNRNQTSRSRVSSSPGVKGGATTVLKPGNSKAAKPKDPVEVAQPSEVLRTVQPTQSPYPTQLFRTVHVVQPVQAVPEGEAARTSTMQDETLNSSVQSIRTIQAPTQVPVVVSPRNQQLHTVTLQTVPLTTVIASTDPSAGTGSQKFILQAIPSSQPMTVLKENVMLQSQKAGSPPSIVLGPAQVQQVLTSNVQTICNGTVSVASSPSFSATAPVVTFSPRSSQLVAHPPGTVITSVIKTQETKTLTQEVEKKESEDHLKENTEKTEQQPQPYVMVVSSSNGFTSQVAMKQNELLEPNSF
# Summary of the method: as §1
# EHF = biological target: T4, EHF (Homo sapiens, UniProt Q9NZC4 1-300)
# T4 sequence: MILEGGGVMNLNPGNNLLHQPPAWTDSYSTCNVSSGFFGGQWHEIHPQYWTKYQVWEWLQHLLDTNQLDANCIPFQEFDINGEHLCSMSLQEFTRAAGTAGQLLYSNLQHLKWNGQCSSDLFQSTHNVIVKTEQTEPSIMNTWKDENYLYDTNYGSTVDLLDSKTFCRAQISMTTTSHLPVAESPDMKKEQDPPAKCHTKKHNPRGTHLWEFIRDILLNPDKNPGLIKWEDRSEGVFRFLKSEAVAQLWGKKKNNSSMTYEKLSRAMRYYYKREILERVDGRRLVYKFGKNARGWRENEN
# Summary of the method: as §1
# SPI1 = SPI1 (Homo sapiens, UniProt P17947 1-270)
# Summary of the method: as §1
# ELK3 = biological target: T5, ELK3 (Homo sapiens, UniProt P41970 1-407)
# T5 sequence: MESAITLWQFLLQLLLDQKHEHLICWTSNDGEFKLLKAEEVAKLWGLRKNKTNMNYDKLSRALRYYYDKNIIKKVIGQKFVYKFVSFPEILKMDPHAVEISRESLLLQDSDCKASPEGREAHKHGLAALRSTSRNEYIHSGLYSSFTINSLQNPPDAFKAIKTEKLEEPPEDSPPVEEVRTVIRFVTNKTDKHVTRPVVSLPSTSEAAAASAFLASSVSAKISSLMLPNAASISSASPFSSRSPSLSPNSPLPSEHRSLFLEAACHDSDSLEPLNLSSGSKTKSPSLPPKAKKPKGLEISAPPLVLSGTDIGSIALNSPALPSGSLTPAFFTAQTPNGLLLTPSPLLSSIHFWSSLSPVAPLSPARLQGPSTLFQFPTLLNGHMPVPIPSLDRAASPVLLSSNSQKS
# Summary of the method: as §1
# ELF3 = biological target: T6, ELF3 (Homo sapiens, UniProt P78545 1-371)
# T6 sequence: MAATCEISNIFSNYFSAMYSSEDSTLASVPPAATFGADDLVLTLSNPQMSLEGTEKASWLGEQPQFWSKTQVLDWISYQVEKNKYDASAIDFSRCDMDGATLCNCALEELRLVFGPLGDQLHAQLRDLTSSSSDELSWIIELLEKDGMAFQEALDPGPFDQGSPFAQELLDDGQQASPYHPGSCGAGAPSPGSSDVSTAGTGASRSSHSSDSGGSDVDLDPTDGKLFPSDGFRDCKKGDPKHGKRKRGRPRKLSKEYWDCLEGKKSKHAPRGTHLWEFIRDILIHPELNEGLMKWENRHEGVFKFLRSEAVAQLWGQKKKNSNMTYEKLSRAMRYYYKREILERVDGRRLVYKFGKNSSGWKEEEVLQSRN
# Summary of the method: as §1
# ERF = biological target: T7, ERF (Homo sapiens, UniProt P50548 1-548)
# T7 sequence: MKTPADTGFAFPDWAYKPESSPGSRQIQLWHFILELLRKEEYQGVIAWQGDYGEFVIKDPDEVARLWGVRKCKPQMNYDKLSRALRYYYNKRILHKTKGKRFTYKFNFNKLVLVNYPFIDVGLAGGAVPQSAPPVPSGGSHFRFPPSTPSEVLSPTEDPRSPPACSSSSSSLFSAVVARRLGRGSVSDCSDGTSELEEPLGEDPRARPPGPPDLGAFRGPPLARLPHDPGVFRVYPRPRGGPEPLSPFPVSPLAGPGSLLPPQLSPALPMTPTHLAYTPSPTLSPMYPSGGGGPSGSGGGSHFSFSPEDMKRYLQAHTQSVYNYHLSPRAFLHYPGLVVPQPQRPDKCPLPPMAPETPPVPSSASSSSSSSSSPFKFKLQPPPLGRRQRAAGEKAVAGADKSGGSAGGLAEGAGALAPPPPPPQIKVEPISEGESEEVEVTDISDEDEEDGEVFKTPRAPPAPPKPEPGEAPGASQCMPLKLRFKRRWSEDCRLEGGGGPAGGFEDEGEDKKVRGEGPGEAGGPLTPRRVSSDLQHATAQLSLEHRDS
# Summary of the method: as §1
# ETV3L = biological target: T8, ETV3L (Homo sapiens, UniProt Q6ZN32 1-361)
# T8 sequence: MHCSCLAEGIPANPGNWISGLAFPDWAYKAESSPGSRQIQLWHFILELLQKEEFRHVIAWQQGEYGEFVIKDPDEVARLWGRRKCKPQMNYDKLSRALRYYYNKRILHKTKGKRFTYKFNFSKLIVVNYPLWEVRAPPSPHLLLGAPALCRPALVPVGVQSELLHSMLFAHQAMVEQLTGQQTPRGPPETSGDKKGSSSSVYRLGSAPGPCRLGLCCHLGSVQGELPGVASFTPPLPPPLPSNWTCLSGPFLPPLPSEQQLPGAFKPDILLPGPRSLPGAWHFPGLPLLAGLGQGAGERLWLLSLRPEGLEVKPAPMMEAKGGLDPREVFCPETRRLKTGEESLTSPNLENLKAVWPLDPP
# Summary of the method: as §1
# SPDEF = biological target: T9, SPDEF (Homo sapiens, UniProt O95238 1-335)
# T9 sequence: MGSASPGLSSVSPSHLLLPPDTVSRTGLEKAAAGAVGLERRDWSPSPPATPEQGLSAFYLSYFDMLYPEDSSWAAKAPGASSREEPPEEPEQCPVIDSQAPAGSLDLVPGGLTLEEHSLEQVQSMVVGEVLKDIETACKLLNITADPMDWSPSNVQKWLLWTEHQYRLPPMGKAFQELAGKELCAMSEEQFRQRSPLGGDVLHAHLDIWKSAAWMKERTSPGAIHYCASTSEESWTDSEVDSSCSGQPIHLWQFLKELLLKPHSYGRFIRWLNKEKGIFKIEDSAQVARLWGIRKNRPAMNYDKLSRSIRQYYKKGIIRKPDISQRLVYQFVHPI
# Summary of the method: as §1
# ETV7 = biological target: T10, ETV7 (Homo sapiens, UniProt Q9Y603 1-341)
# T10 sequence: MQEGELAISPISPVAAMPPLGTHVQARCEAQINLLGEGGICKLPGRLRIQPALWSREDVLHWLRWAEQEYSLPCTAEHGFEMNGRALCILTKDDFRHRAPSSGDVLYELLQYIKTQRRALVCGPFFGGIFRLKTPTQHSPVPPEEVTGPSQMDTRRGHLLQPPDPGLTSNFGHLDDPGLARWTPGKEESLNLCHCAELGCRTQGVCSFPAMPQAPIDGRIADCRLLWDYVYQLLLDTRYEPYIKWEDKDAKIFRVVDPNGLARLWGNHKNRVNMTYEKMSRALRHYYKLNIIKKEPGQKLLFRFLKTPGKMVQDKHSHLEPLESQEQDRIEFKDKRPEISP
# Summary of the method: as §1
# ETV3 = biological target: T11, ETV3 (Homo sapiens, UniProt P41162-2 1-143)
# T11 sequence: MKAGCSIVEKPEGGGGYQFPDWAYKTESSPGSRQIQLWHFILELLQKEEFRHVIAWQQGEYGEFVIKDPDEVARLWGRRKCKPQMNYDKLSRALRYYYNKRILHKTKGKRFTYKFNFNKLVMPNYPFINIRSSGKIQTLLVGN
# Summary of the method: as §1
# ETV6 = ETV6 (Homo sapiens, UniProt P41212 1-452)
# Chain of ETV6 (P41212 whole entry): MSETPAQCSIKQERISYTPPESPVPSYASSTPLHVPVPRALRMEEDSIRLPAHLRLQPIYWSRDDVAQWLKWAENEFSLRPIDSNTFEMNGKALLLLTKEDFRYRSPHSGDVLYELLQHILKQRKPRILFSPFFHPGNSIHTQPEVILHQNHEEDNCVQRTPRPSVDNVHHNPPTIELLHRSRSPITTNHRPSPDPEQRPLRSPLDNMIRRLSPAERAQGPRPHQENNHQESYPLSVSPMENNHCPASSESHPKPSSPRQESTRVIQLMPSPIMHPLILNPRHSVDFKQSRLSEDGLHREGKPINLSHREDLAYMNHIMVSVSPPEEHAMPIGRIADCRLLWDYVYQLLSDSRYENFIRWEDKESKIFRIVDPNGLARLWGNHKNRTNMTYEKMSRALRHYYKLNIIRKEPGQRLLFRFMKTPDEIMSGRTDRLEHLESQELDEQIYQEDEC
# Summary of the method: as §1
# ETS2 = biological target: T12, ETS2 (Homo sapiens, UniProt P15036 1-469)
# T12 sequence: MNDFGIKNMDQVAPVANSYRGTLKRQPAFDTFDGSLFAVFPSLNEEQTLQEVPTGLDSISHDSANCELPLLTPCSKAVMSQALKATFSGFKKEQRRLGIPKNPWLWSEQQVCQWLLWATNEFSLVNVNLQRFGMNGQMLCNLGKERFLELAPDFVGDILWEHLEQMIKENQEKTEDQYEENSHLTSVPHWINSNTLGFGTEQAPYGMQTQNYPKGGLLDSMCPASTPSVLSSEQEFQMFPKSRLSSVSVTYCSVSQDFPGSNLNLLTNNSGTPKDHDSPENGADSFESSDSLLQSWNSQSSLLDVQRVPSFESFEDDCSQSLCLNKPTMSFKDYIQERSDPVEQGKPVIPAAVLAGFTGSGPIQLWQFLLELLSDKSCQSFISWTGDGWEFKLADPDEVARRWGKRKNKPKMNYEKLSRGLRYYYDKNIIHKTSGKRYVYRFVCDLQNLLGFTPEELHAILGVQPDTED
# Summary of the method: as §1
Sequence,binding signal (FLI1),binding signal (ELK1),binding signal (GABPA),binding signal (ELF1),binding signal (EHF),binding signal (SPI1),binding signal (ELK3),binding signal (ELF3),binding signal (ERF),binding signal (ETV3L),binding signal (SPDEF),binding signal (ETV7),binding signal (ETV3),binding signal (ETV6),binding signal (ETS2)
CTGGTG,"1.01 fold enrichment (6-mer frequency, TF over GST control)","1.05 fold enrichment (6-mer frequency, TF over GST control)","1.01 fold enrichment (6-mer frequency, TF over GST control)","1.02 fold enrichment (6-mer frequency, TF over GST control)","1.09 fold enrichment (6-mer frequency, TF over GST control)","1.04 fold enrichment (6-mer frequency, TF over GST control)","1.15 fold enrichment (6-mer frequency, TF over GST control)","1.09 fold enrichment (6-mer frequency, TF over GST control)","1.05 fold enrichment (6-mer frequency, TF over GST control)","1.06 fold enrichment (6-mer frequency, TF over GST control)","1.01 fold enrichment (6-mer frequency, TF over GST control)","1.04 fold enrichment (6-mer frequency, TF over GST control)","1.03 fold enrichment (6-mer frequency, TF over GST control)","1.03 fold enrichment (6-mer frequency, TF over GST control)",
ACAAAG,"1.04 fold enrichment (6-mer frequency, TF over GST control)",,"1.03 fold enrichment (6-mer frequency, TF over GST control)","1.02 fold enrichment (6-mer frequency, TF over GST control)",,,"1.04 fold enrichment (6-mer frequency, TF over GST control)",,"1.01 fold enrichment (6-mer frequency, TF over GST control)",,,"1.01 fold enrichment (6-mer frequency, TF over GST control)",,,"1.01 fold enrichment (6-mer frequency, TF over GST control)"
